FLuc modulator: inhibits or activates purified firefly luciferase, miR-21 counter-screen; Potency, µM (series often up to 57.5 µM), inactives show at the highest dose activity change, negative = inhibition, usual class: inhibitors; AID 588342; 6.9% of 360,000 active; purified FLuc, Km substrates, luminescence inhibition;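 also: plate controls were vehicle for no effect and reference inhibitor for full effect; nearly all actives have a fitted effect of over 55% in size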
Target sequence (P08659 whole entry, looked up): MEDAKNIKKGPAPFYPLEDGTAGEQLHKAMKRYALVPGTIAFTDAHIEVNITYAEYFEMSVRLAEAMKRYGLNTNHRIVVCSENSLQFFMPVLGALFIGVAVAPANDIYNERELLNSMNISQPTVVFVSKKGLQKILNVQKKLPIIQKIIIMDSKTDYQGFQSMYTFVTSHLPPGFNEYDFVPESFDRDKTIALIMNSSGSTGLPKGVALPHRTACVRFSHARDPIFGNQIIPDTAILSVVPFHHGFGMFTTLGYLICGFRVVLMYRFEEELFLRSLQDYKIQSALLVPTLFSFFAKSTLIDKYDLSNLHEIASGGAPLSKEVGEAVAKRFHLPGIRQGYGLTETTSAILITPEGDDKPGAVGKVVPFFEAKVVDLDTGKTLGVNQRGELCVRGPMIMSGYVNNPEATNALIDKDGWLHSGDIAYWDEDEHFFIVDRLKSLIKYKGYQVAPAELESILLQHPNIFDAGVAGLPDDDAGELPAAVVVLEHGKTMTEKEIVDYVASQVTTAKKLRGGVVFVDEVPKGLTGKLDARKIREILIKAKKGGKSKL
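Biochemical qHTS of compounds, final roughly 60 µM downward over six points, against 10 nM purified firefly luciferase using Km concentrations of substrates (10 uM D-luciferin, 10 uM ATP) in Tris acetate pH 7.5 buffer; luminescence output.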
Rab9 promoter act: Rab9 promoter activation | Huh7 Rab9 promoter-luciferase reporter, luminescence, 24 h | Potency, µM (top dose mostly 9.22 µM), for the others: at the highest dose activation, negative = inhibition, usual class: activators | 2.8% of 320,000 active | AID 485297; also: % of control where 0% means no effect; nearly all actives have a fitted effect of over 60% in size
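Cell-based reporter: Huh7 stable for Rab9 promoter-driven luciferase, plated in reduced-serum medium with 10% FBS at 1500 cells/well, compound-treated 24 h at 37 °C, luminescence read after 10 min reagent.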
SMN2 splice enh: SMN2 splice variant enhancement; AID 1458; HEK293 SMN2-luciferase splicing reporter, luminescence, 30-36 h; Potency, µM (titrated, usually from 46.1 µM), for inactives: at the top dose activity change, positive = activation, hits mostly activators; 2.8% of 210,000 active; also: % of control where 0% means no effect; nearly all actives have a fitted effect of over 55% in size
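HEK293 cells carry an SMN2 minigene-luciferase reporter in which exon 7 inclusion puts luciferase in frame. Cells were seeded at 2000 cells/well, attached for 10-12 hours, then exposed to compounds for 30-36 hours at 37C before ONE-Glo luminescence.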
NPC1 prom act: NPC1 promoter activation | Huh7 NPC1 promoter luciferase reporter, 24 h | Potency, µM (doses to about 9.22 µM), for the others: at the highest dose activation, hits mostly activators | 2.4% of 320,000 active | AID 485313; also: % of control where 0% means no effect; nearly all actives have a fitted effect of over 60% in size
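Luminescence read-out of NPC1 promoter-driven luciferase in stably transfected Huh7 cells; compounds delivered in DMSO and left 24 h at 37C, 5% CO2, qHTS titration format.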
ELG1 genotox: inducers of genotoxicity in HEK293T ELG1-luciferase cells. HEK293T ELG1-luciferase reporter, luminescence, 16 h. Potency, µM (doses to about 46 µM), for inactives: top-dose activity change, positive = activation, most hits filed as activators. 1.3% of 330,000 active; also: % of control where 0% means no effect; nearly all actives have a fitted effect of over 60% in size
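Luminescence read-out: rising ELG1-luciferase signal, reflecting elevated ELG1 protein under genetic stress, flags genotoxic compounds. Cells were treated for 16 hr at 37 °C before ONE-Glo detection.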
Active calls of the source: *; [ ] = dose if it differs, or a comment. A selection: hits, their analogues and other compounds. The true share with any hit is near 7.4%. Calls follow the shape of the dose curve; as a rule, active = well fitted curve in the direction sought with a large enough effect; inconclusive = small, poorly fitted or top-dose-only effect, or another doubt; inactive = no such curve, though single readings can be large; an effect the other way counts as inactive or inconclusive. Potency is read from the fitted curve at half-maximal effect.

Screening Nn1c(COc2ccccc2F)nnc1SCC(=O)NC1CC1 returned FLuc modulator -1%, Rab9 promoter act -3%, NPC1 prom act -2% and ELG1 genotox 0%.
Screening COc1ccc(/C=C/C(=O)Nc2ccc3c(c2)CCC3)cc1OC returned FLuc modulator 19µM*, Rab9 promoter act 13%, SMN2 splice enh -36%, NPC1 prom act 0% and ELG1 genotox 0%.
For Cc1ccc(NC2CCCN(C(=O)c3ccccc3-c3ncc[nH]3)C2)cc1C (configuration not stated) the results were FLuc modulator -1%, Rab9 promoter act 1%, NPC1 prom act 6% and ELG1 genotox -2%.
For CN(C)/C=C/C(=O)/C=C/c1ccc(Cl)cc1 the results were FLuc modulator 13µM*, Rab9 promoter act inconclusive, SMN2 splice enh 13µM*, NPC1 prom act inconclusive and ELG1 genotox inconclusive.
CCc1ccccc1NC(=O)CSc1nc2c(c(=O)[nH]1)CN(Cc1ccccc1OC)CC2 was read as FLuc modulator 0%.
For COc1ccccc1N1CCN(/N=C/c2ccc(O)c(O)c2)CC1 the results were FLuc modulator inconclusive, Rab9 promoter act -21%, SMN2 splice enh inconclusive, NPC1 prom act -28% and ELG1 genotox inconclusive.
O=C(CCC(=O)c1ccccc1)Nc1ccccc1OC(F)F was read as FLuc modulator 2%, Rab9 promoter act 1%, NPC1 prom act -5% and ELG1 genotox -1%.
For Clc1ccccc1-c1nnc2sc(-c3ccc4c(c3)OCO4)nn12 the results were FLuc modulator inconclusive, Rab9 promoter act 14%, SMN2 splice enh inconclusive, NPC1 prom act -4% and ELG1 genotox inconclusive.
For COC(C(=O)Nc1ccc(C(N)=O)cc1)c1ccccc1 (configuration not stated) the results were FLuc modulator 4%, Rab9 promoter act -8%, SMN2 splice enh 16µM*, NPC1 prom act 1% and ELG1 genotox -2%.
`CCOC(=O)c1cc(-c2cc3ccccc3o2)n[nH]1` gave FLuc modulator 19µM*, Rab9 promoter act 0%, SMN2 splice enh 18%, NPC1 prom act 10% and ELG1 genotox 1%.
For O=C(COC(=O)c1ccccc1Br)NC1CCCC1 the results were FLuc modulator 17µM*, Rab9 promoter act 21%, NPC1 prom act 29% and ELG1 genotox inconclusive.
`CC(=O)Oc1ccc(C(=O)Nc2cccc(C(=O)Nc3ccccc3C(=O)O)c2)cc1` gave FLuc modulator 11µM*, Rab9 promoter act 2%, NPC1 prom act -3% and ELG1 genotox -6%.
`OCCN(CCO)c1ncnc2nc[nH]c12` gave SMN2 splice enh -14%[9.22 µM].
CC(/C=C1\SC(=S)N(CCC(=O)Nc2cccc(C(=O)O)c2)C1=O)=C\c1ccccc1 was read as FLuc modulator 24µM*, Rab9 promoter act 0%, NPC1 prom act -4% and ELG1 genotox 0%.
`Cc1nc(N2N=C(c3ccc(Cl)cc3)CC2c2ccco2)sc1C(=O)N(C)C` (configuration not stated) gave FLuc modulator 15µM*, Rab9 promoter act 2%, SMN2 splice enh 10%, NPC1 prom act -1% and ELG1 genotox 1%.
For O=C1NC(=S)S/C1=C\c1coc2ccc(O)cc2c1=O the results were FLuc modulator 19µM*, Rab9 promoter act 9%, NPC1 prom act 14% and ELG1 genotox 10%.
`COc1ccc(C(=O)Nn2c(SCC(=O)NCc3ccco3)nc3ccccc3c2=O)cc1` gave FLuc modulator 0.21µM*, Rab9 promoter act 0.089µM*, SMN2 splice enh inconclusive, NPC1 prom act 0.32µM* and ELG1 genotox inconclusive.
Screening C=CCNC(=O)c1c(Cl)cnn1-c1ccc(C)cc1 returned FLuc modulator 17µM*, Rab9 promoter act 3.2µM*, NPC1 prom act 2µM* and ELG1 genotox inconclusive.
For O=C(c1ccc(Cl)cc1)c1cnc2ccccn12 the results were FLuc modulator 9.5µM*, Rab9 promoter act 2.5µM*, SMN2 splice enh 9%, NPC1 prom act 3.2µM* and ELG1 genotox 12µM*.
Screening Cc1ccc(/C=c2/sc3nnc(-c4ccccc4Cl)n3c2=O)o1 returned FLuc modulator 15µM*, Rab9 promoter act 0%, SMN2 splice enh 13%, NPC1 prom act 1% and ELG1 genotox -3%.
For CC(C)(C)c1ccc(C2NC(=O)c3n[nH]c(-c4cccs4)c32)cc1 (configuration not stated) the results were FLuc modulator 5% and SMN2 splice enh -41%.
For O=C(Nc1cccc(-c2nc3ccccc3s2)c1)c1cccs1 the results were FLuc modulator 13µM*, Rab9 promoter act 3%, SMN2 splice enh inconclusive, NPC1 prom act -2% and ELG1 genotox -1%.
COc1ccc(Cc2nc(-c3ccncc3)no2)cc1 was read as FLuc modulator inconclusive, Rab9 promoter act -14%, NPC1 prom act 2% and ELG1 genotox 8%.
For COc1ccc(O)cc1 the results were SMN2 splice enh -11% and ELG1 genotox 10%.
Clc1ccc(C2=Nn3c(nnc3-c3cc(-c4ccccc4)n[nH]3)SC2)cc1 was read as FLuc modulator -4%, Rab9 promoter act -10%, SMN2 splice enh 21%, NPC1 prom act 8% and ELG1 genotox -25%.
Screening CCN(CC)c1ccc(NC(=O)c2cncc(Br)c2)cc1 returned FLuc modulator 17µM*, Rab9 promoter act inconclusive, SMN2 splice enh inconclusive, NPC1 prom act inconclusive and ELG1 genotox 7%.
COc1ccc(CNc2ncnc3c2[nH]c2cc(OC)c(OC)cc23)cc1 was read as FLuc modulator 24µM*, Rab9 promoter act -4%, NPC1 prom act -3% and ELG1 genotox 10%.
`Cn1cc(/C=C/C(=O)N2CCCC(C(=O)c3ccc(C(C)(C)C)cc3)C2)cn1` (configuration not stated) gave FLuc modulator 17µM*, Rab9 promoter act -1%, NPC1 prom act 0% and ELG1 genotox -4%.
NC(=O)c1ccc(NC(=O)COC(=O)CC23CC4CC(CC(Br)(C4)C2)C3)cc1 was read as ELG1 genotox 2%.
Screening COc1ccccc1CNC(=O)CCn1c(=O)c2ccccc2n(CC(=O)Nc2ccc(C)cc2Cl)c1=O returned FLuc modulator 1% and SMN2 splice enh 16%.
For CCC(C)NC(=O)CSc1nnc(-c2cc(OC)c(OC)c(OC)c2)c(-c2cc(OC)c(OC)c(OC)c2)n1 (configuration not stated) the results were FLuc modulator -1%, Rab9 promoter act -2%, NPC1 prom act 3% and ELG1 genotox inconclusive.

Assay outcomes as filed in PubChem.
